Measurements reported in PubChem BioAssay (EPA / NIEHS).
Records with an inconclusive call do not appear. Active and inactive are the calls of the source. The calls were made as follows, unless noted: active = hit-call score of the fitted dose curve at least 0.9, where 1 is the maximum; inactive = score below 0.9.

Legend:
[1] = molecular target: Bile acid receptor (Homo sapiens) (UniProt Q96RI1); assay: ATG_FXR_TRANS: Attagene TRANS-FACTORIAL HepG2 Assay for Farnesoid X Receptor (FXR) (AID 2282979; active = hit-call score of the fitted dose curve at least 0.9, where 1 is the maximum;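 also: hits raise reporter mRNA above DMSO so AC50 marks FXR activation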); conditions: HepG2 Attagene TRANS FXR-GAL4 reporter transcription
In short: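 Chimeric FXR-GAL4 activity in transiently transfected human HepG2 liver cells is scored as induction of reporter mRNA after 24 h of dosing. Detection uses RT-PCR with fluorescent labelling and capillary electrophoresis, with DMSO serving as baseline.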

[2] = molecular target: Oxysterols receptor LXR-beta (Homo sapiens) (UniProt P55055); assay: ATG_LXRb_TRANS: Attagene TRANS-FACTORIAL HepG2 Assay for human Liver X Receptor beta (LXRb) (AID 2282981; active = hit-call score of the fitted dose curve at least 0.9, where 1 is the maximum); conditions: HepG2 Attagene TRANS GAL4-LXRb reporter, mRNA
In short: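 Measures induction of a Gal4-driven reporter transcript in HepG2 cells expressing an exogenous LXRb-Gal4 fusion. Cells are exposed to compound for 24 h before RNA isolation and RT-PCR with capillary electrophoresis detection.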

[3] = ATG_M_32_TRANS: Attagene TRANS-FACTORIAL HepG2 Assay for M32 Transcription Factor (Internal Marker) (AID 2282984; active = hit-call score of the fitted dose curve at least 0.9, where 1 is the maximum;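 also: transcript level of a background control reporter unit measured by RT-PCR and capillary electrophoresis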); conditions: HepG2 Attagene TRANS M32 internal marker reporter
In short: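 After 24 h dosing of transfected HepG2 cells, total RNA was reverse-transcribed, reporter sequences PCR-amplified, 6-FAM labelled by primer extension and HpaI-digested before capillary electrophoresis. Signal increase over DMSO was fitted.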

[4] = molecular target: Transcriptional activator Myb (Homo sapiens) (UniProt P10242); assay: ATG_Myb_CIS: Attagene CIS-FACTORIAL HepG2 Assay for human Myeloblastosis (Myb) Proto-Oncogene Transcription Factor (AID 2282986); conditions: HepG2 Attagene CIS-FACTORIAL Myb reporter transcription; actives raise or lower the signal
In short: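 Fluorescence signals from capillary electrophoresis of RT-PCR-amplified reporter cDNA give the read-out. Cells: HepG2 transfected with multiple cis-regulated reporter units. Exposure lasts 24 hours; DMSO defines baseline for gain or loss of signal.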

[5] = molecular target: Nuclear respiratory factor 1 (Homo sapiens) (UniProt Q16656); assay: ATG_NRF1_CIS: Attagene CIS-FACTORIAL HepG2 Assay for human Nuclear Respiratory Factor 1 (NRF1) Orphan Gene (AID 2282987); conditions: HepG2 NRF1 cis-element reporter, Attagene multiplex; actives raise or lower the signal
In short: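 Transcriptional reporter readout, one component of a 52-endpoint multiplexed HepG2 panel. Exposure 24 h; mRNA detected via RT-PCR and fluorescent capillary electrophoresis; fitting in both directions against DMSO.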

[6] = ATG_NFI_CIS: Attagene CIS-FACTORIAL HepG2 Assay for human Nuclear Factor I (NFI) (AID 2282989); conditions: HepG2 cis-regulatory reporter, NFI response element transcription; actives raise or lower the signal
In short: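 Reporter transcription driven by endogenous transcription factors in HepG2 cells; 24 h treatment. Quantitation by labelled RT-PCR fragments on capillary electrophoresis, gain- or loss-of-signal relative to DMSO.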

[7] = molecular target: Myc proto-oncogene protein (Homo sapiens) (UniProt P01106); assay: ATG_Myc_CIS: Attagene CIS-FACTORIAL HepG2 Assay for human Myelocytomatosis (Myc) Proto-Oncogene Transcription Factor (AID 2282990); conditions: HepG2, Attagene cis-reporter transcription factor activity; actives raise or lower the signal
In short: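 DMSO-normalised, bidirectionally fitted reporter mRNA signal. HepG2 cells transfected with cis reporter constructs, treated 24 h; transcripts detected by RT-PCR, 6-FAM primer extension and CE.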

[8] = ATG_NRF2_ARE_CIS: Attagene CIS-FACTORIAL HepG2 Assay for human Nuclear Factor Erythroid 2 Related Factor 2 (NFR2) response to Antioxidant Response Elements (ARE) (AID 2282992); conditions: HepG2 Attagene ARE/NRF2 reporter, transcription factor activity; actives raise or lower the signal
In short: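 Endogenous transcription factor activity read out as reporter transcript levels (RT-PCR plus capillary electrophoresis, fluorescence) in transiently transfected HepG2 cells. Measured at 24 h after dosing; gain or loss of signal fitted versus DMSO.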

[9] = ATG_Oct_MLP_CIS: Attagene CIS-FACTORIAL HepG2 Assay for human Octamer-Binding Transcription Factor (Oct) (AID 2282993); conditions: HepG2 Attagene cis-factorial Oct reporter, mRNA; actives raise or lower the signal
In short: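 Transfected HepG2 cells, 24 h treatment. Reporter mRNA quantified by RT-PCR–capillary electrophoresis; bidirectional fitting against DMSO.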

[10] = molecular target: Cellular tumor antigen p53 (Homo sapiens) (UniProt P04637); assay: ATG_p53_CIS: Attagene CIS-FACTORIAL HepG2 Assay for human p53 Transcription Factor (AID 2282994); conditions: HepG2 p53 cis-element reporter, Attagene mRNA; actives raise or lower the signal
In short: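 Endogenous p53 activity read in transiently transfected HepG2 from a cis-element-driven reporter transcript after 24 h exposure. RNA reverse-transcribed, PCR-amplified, fluorescently labelled and sized by capillary electrophoresis; gain or loss fitted against DMSO baseline.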

[11] = BSK_3C_TissueFactor: BioMAP Diversity Plus: 3C Assay for Tissue Factor Biomarker Activity (AID 2282997); conditions: BioMAP 3C HUVEC, tissue factor biomarker readout; actives raise or lower the signal
In short: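 Cells used were primary human umbilical vein endothelial cells. They were dosed with chemical, and after 24 h Tissue Factor was quantified by ELISA. Curves were fitted bidirectionally with DMSO as baseline.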

[12] = BSK_3C_uPAR: BioMAP Diversity Plus: 3C Assay for Urokinase-type plasminogen activator receptor (uPAR) Biomarker Activity (AID 2282998); conditions: BioMAP 3C HUVEC, uPAR biomarker ELISA; actives raise or lower the signal
In short: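 Readout: ELISA for surface uPAR. System: human umbilical vein endothelial primary cells, 24 h after chemical exposure. Analysis: bidirectional fit, DMSO baseline.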

[13] = BSK_3C_VCAM1: BioMAP Diversity Plus: 3C Assay for Vascular cell adhesion molecule 1 (VCAM1) Biomarker Activity (AID 2282999); conditions: BioMAP 3C HUVEC, VCAM1 ELISA, cytokine-stimulated; actives raise or lower the signal
In short: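 Vascular primary endothelium (human umbilical vein) was exposed to chemicals and assayed 24 h later. VCAM-1 levels came from ELISA, with DMSO serving as baseline for bidirectional fitting.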

[14] = BSK_4H_Eotaxin3: BioMAP Diversity Plus: 4H Assay for Eotaxin 3 Biomarker Activity (AID 2283000); conditions: primary human endothelial cells (HUVEC); actives raise or lower the signal
In short: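 Endothelial primary cells (human umbilical vein) exposed to compound for 24 h. ELISA detection of Eotaxin-3.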

[15] = molecular target: Oxysterols receptor LXR-alpha (Homo sapiens) (UniProt Q13133); assay: ATG_LXRa_TRANS: Attagene TRANS-FACTORIAL HepG2 Assay for human Liver X Receptor alpha (LXRa) (AID 2282980; active = hit-call score of the fitted dose curve at least 0.9, where 1 is the maximum); conditions: HepG2 Attagene TRANS reporter, LXRa transactivation
In short: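 Transient HepG2 transfectants, 24 h dosing, RT-PCR/CE mRNA reporter quantitation; gain-of-signal vs DMSO.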

[16] = ATG_M_06_TRANS: Attagene TRANS-FACTORIAL HepG2 Assay for M06 Transcription Factor (Internal Marker) (AID 2282983; active = hit-call score of the fitted dose curve at least 0.9, where 1 is the maximum); conditions: HepG2 Attagene TRANS M06 internal marker reporter
In short: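 Human liver HepG2 cells bearing transiently transfected chimeric NR-GAL4 reporter units were treated with chemicals for 24 h. Total RNA was reverse-transcribed, reporter sequences amplified and labelled, then quantified by capillary electrophoresis. Activity was fitted upward relative to DMSO.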

[17] = ATG_NF_kB_CIS: Attagene CIS-FACTORIAL HepG2 Assay for human Nuclear Factor Kappa B (NF-kB) (AID 2282991); conditions: HepG2 Attagene cis-factorial NF-kB reporter mRNA; actives raise or lower the signal
In short: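 HepG2, transient multi-reporter transfection, cis promoter elements (endogenous TFs). 24 h exposure. Total RNA → RT → PCR → 6-FAM label → HpaI → CE. Gain/loss vs DMSO.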

[18] = molecular target: Hepatocyte nuclear factor 4-alpha (Homo sapiens) (UniProt P41235); assay: ATG_HNF4a_TRANS: Attagene TRANS-FACTORIAL HepG2 Assay for human Hepatocyte Nuclear Factor 4 alpha (HNF4a) (AID 2282982; active = hit-call score of the fitted dose curve at least 0.9, where 1 is the maximum); conditions: HepG2 HNF4a transactivation reporter, mRNA readout
In short: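 In this trans-factorial format, a chimeric HNF4a-GAL4 fusion drives a GAL4-UAS reporter in transfected HepG2 liver cells. After 24 h treatment, reporter mRNA induction is measured by RT-PCR with capillary electrophoresis, relative to DMSO.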

[19] = molecular target: Nuclear receptor subfamily 4 group A member 2 (Homo sapiens) (UniProt P43354); assay: ATG_NURR1_TRANS: Attagene TRANS-FACTORIAL HepG2 Assay for human Nuclear Receptor Related Protein 1 (NURR1) (AID 2282985; active = hit-call score of the fitted dose curve at least 0.9, where 1 is the maximum); conditions: HepG2 Attagene TRANS reporter, mRNA readout
In short: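 Chimeric NR-Gal4 fusion activity measured in HepG2 after 24 h treatment. Reporter transcripts detected by RT-PCR and capillary electrophoresis fluorescence; positive-direction curve fitting against DMSO.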

Measured: AC50

Chain of Cellular tumor antigen p53 (Homo sapiens) (P04637 whole entry, looked up): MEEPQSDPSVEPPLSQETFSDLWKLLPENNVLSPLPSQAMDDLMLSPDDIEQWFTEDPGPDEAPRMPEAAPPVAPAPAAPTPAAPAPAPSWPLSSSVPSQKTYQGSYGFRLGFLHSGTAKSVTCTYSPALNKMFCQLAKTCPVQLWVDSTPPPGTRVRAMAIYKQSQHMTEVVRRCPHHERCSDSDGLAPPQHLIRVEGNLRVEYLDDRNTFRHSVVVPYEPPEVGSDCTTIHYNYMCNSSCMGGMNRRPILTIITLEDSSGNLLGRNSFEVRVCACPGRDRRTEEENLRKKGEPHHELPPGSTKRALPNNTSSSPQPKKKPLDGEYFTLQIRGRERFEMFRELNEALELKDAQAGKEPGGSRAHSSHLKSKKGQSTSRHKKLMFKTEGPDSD
Chain of Bile acid receptor (Homo sapiens) (Q96RI1 whole entry, looked up, the tested form may be a part): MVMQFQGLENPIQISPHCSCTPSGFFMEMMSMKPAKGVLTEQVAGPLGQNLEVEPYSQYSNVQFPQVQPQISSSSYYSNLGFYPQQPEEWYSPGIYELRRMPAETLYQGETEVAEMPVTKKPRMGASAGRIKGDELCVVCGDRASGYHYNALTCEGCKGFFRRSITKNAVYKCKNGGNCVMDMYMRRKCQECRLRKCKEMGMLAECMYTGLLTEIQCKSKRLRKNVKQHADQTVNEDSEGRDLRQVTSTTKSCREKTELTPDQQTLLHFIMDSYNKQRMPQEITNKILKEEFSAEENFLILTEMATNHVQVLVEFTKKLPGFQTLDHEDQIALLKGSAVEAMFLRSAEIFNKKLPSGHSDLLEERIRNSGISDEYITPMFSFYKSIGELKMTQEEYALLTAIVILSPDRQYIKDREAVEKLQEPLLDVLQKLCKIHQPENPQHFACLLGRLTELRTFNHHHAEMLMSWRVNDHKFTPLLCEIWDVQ
Chain of Myc proto-oncogene protein (Homo sapiens) (P01106 whole entry, looked up): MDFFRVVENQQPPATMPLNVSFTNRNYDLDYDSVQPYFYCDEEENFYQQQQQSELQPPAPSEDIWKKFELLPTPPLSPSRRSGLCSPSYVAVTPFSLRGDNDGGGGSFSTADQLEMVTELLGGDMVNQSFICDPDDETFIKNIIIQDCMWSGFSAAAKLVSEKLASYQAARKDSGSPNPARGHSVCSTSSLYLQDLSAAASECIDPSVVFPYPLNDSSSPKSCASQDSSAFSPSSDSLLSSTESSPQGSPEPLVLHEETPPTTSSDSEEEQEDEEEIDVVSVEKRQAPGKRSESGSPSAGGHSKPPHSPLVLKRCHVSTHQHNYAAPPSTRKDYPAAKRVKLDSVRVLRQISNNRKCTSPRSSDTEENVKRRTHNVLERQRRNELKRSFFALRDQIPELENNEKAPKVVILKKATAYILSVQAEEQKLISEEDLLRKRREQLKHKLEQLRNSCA
Chain of Nuclear receptor subfamily 4 group A member 2 (Homo sapiens) (P43354 whole entry, looked up, the tested form may be a part): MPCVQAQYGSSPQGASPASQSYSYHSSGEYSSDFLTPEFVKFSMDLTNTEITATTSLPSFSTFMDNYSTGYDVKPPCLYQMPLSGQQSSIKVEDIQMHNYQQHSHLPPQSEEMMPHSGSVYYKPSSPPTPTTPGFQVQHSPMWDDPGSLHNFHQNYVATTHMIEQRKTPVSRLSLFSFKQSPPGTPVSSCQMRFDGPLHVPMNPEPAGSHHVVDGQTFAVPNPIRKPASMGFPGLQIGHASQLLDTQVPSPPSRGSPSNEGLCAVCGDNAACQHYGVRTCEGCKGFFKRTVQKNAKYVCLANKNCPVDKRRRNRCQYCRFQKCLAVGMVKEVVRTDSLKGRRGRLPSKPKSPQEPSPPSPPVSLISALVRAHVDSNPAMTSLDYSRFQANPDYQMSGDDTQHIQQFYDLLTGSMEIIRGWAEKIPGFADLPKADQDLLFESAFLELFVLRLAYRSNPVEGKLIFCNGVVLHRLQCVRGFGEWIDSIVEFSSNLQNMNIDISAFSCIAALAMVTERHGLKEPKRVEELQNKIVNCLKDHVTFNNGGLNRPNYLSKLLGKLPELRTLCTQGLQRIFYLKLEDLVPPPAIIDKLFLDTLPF
Chain of Transcriptional activator Myb (Homo sapiens) (P10242 whole entry, looked up): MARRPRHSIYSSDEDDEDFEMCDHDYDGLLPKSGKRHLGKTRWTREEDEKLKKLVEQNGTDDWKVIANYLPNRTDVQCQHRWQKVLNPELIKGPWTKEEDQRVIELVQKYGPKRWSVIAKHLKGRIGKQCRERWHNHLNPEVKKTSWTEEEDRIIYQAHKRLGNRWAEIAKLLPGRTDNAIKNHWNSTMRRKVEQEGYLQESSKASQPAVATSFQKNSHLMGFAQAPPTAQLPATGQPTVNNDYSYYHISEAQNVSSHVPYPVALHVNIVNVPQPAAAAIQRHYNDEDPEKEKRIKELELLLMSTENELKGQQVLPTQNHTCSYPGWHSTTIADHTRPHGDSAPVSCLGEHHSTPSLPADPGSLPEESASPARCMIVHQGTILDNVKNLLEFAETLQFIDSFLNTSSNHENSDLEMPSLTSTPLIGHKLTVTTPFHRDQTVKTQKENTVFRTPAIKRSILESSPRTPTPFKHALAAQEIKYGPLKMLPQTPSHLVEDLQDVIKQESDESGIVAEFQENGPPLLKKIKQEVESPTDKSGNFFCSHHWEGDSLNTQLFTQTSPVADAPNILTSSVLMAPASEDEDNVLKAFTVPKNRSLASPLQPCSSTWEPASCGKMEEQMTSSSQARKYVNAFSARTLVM
Chain of Oxysterols receptor LXR-alpha (Homo sapiens) (Q13133 whole entry, looked up): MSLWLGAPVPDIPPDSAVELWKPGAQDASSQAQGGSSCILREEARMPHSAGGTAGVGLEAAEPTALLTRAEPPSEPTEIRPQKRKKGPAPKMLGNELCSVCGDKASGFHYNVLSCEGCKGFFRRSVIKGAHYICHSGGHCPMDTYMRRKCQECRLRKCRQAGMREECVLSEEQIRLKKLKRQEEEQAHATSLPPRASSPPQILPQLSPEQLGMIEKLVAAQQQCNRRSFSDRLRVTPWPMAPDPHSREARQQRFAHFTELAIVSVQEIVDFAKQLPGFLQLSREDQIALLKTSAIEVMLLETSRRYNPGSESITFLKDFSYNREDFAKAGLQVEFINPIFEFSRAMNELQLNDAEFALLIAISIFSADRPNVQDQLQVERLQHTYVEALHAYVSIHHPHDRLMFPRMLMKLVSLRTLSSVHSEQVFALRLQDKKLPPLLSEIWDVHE
Chain of Hepatocyte nuclear factor 4-alpha (Homo sapiens) (P41235 whole entry, looked up, the tested form may be a part): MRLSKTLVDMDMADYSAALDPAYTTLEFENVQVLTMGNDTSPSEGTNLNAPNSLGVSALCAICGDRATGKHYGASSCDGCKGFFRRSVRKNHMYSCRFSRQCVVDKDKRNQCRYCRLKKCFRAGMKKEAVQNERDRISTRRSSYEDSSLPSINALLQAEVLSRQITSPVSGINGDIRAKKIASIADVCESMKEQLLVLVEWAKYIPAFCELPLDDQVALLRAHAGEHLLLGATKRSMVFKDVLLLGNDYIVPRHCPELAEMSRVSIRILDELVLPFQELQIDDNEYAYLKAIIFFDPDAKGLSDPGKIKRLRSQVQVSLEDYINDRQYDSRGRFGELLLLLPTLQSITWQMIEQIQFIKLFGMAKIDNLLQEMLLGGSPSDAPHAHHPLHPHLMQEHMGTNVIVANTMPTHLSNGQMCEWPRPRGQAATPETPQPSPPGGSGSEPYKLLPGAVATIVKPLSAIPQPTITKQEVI
Chain of Oxysterols receptor LXR-beta (Homo sapiens) (P55055 whole entry, looked up, the tested form may be a part): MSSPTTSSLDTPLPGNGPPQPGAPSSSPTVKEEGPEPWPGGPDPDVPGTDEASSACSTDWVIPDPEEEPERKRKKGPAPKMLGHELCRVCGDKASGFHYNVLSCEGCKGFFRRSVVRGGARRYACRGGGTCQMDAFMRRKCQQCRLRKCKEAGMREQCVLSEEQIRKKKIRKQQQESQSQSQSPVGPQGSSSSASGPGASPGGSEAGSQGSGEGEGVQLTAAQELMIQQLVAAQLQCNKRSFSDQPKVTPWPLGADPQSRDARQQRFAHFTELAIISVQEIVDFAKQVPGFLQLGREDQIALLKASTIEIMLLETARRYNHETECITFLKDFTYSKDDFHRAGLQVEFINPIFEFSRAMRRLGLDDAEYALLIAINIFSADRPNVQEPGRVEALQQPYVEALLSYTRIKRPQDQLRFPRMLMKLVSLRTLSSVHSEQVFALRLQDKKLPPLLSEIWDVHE
Chain of Nuclear respiratory factor 1 (Homo sapiens) (Q16656 whole entry, looked up): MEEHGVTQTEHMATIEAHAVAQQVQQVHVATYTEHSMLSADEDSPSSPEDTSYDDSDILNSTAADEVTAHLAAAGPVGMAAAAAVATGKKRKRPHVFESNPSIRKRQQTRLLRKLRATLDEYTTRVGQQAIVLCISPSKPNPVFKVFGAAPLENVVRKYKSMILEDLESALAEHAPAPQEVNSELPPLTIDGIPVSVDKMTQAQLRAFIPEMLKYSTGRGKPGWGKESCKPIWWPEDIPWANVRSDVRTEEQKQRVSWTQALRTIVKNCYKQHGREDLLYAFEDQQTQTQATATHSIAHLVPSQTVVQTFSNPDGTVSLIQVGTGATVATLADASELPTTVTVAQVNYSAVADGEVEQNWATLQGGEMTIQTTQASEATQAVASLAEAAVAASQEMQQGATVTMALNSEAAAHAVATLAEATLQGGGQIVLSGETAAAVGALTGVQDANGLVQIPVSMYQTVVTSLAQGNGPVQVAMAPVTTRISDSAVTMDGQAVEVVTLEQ

CCCCCCCCCCCCCCCC(=O)OC/C=C(C)/C=C/C=C(C)/C=C/C1=C(C)CCCC1(C)C
active: [8] 23.9 µM | [13] 20 µM
not listed: [15] | [16] | [17] | [18] | [19]
inactive: all other assays above

CSCCC=O
not listed: [2] | [3] | [4] | [5] | [18] | [19]
inactive: all other assays above

COc1ccc(CCC(C)=O)cc1
not listed: [11] | [12] | [13] | [14] | [15] | [16] | [18] | [19]
inactive: all other assays above

CC(C)=CCCC(C)CCOC=O (configuration not stated)
not listed: [2] | [4] | [11] | [12] | [13] | [14] | [15]
inactive: all other assays above

C[Si](C)(C)O[Si](C)(C)C
not listed: [9] | [11] | [12] | [13] | [14] | [15] | [16] | [19]
inactive: all other assays above

CCCC[P+](CCCC)(CCCC)CCCC
inactive: [1] | [15] | [3] | [4] | [5] | [6] | [7] | [8] | [9] | [10]

CC(=O)O[C@@H]1CC2CCC1(C)C2(C)C (some centres not stated)
not listed: [9] | [11] | [12] | [13] | [14] | [15] | [16]
inactive: all other assays above

Cc1ccc(C)o1
inactive: [1] | [15] | [19] | [4] | [6] | [7] | [8] | [9] | [10]

CCCCOC(=O)CCCCCCCC(=O)OCCCC
not listed: [2] | [17] | [18]
inactive: all other assays above

c1ccc(CCc2ccccc2)cc1
active: [8] 149 µM | [11] 14.5 µM | [12] 36.7 µM | [13] 29.8 µM | [14] 30.7 µM
not listed: [17]
inactive: all other assays above

OCc1cccc(Oc2ccccc2)c1
not listed: [4] | [5] | [11] | [12] | [13] | [14] | [19]
inactive: all other assays above

CC1(C)COCN1
not listed: [11] | [12] | [13] | [14] | [15] | [16] | [19]
inactive: all other assays above

N#Cc1cscn1
not listed: [2] | [3] | [11] | [12] | [13] | [14]
inactive: all other assays above

O=C(O)COCC(=O)O
not listed: [3] | [11] | [12] | [13] | [14] | [19]
inactive: all other assays above

COc1ccc(COC(C)=O)cc1
not listed: [3] | [10] | [11] | [12] | [13] | [14] | [15]
inactive: all other assays above

O=C(O)c1ccc(O)cc1
not listed: [2] | [9] | [11] | [12] | [13] | [14] | [17]
inactive: all other assays above

CC(=O)CC(=O)Nc1ccccc1
not listed: [3] | [4] | [10] | [11] | [12] | [13] | [14] | [15]
inactive: all other assays above

C=COCCOCCOC=C
not listed: [2] | [11] | [12] | [13] | [14] | [16]
inactive: all other assays above

CC(C)C[C@H](NC(=O)OCC1c2ccccc2-c2ccccc21)C(=O)O
active: [8] 31.1 µM
not listed: [3] | [11] | [12] | [13] | [14] | [19]
inactive: all other assays above
